Records with an inconclusive call do not appear. Calls of active or inactive are those of the source. Unless noted, calls follow the shape of the dose curve; as a rule, active = well fitted curve in the direction sought with a large enough effect; inconclusive = small, poorly fitted or top-dose-only effect, or another doubt; inactive = no such curve, though single readings can be large; an effect the other way counts as inactive or inconclusive.
Assays:
[1] = biological target: Glucocorticoid receptor (Homo sapiens) (UniProt P04150); assay: GR-EFC Redistribution (AID 451; calls by dose curve; also: potency is read from the fitted curve at half-maximal effect); settings: CHO-K1 GR-EFC translocation, beta-gal luminescence, 2 h
In short: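 CHO-K1 cells stably expressing nuclear-localized β-gal enzyme acceptor and GR fused C-terminally to the enzyme donor fragment; ligand-driven nuclear translocation restores β-gal by complementation. Compounds titrated up to 46 uM final, 2 h at 37 °C; luminescence read.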

[2] = biological target: 3',5'-cyclic-AMP phosphodiesterase 4B (Homo sapiens) (UniProt Q07343); assay: qHTS Assay for Inhibitors of PDE-IV (AID 607; active = well fitted activation curve with a large enough effect in the main read-out, with a control signal flat, not every such curve was filed as active; also: potency is read from the fitted curve at half-maximal effect); settings: HEK293 ACTOne CNG channel cells, membrane potential fluorescence; series mostly up to 22.9 µM
In short: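 Live HEK293 cells with a modified cyclic nucleotide-gated (CNG) channel report intracellular cAMP via membrane-potential dye fluorescence (ex 535/em 590 nm). Endogenous PDE-IV was targeted. Compounds were tested at up to 22.9 uM final; RO 20-1724 100 uM served as control.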

[3] = biological target: Cytochrome P450 2D6 (Homo sapiens) (UniProt P10635); assay: qHTS Assay for Inhibitors and Substrates of Cytochrome P450 2D6 (AID 891); settings: recombinant CYP2D6, luciferin-ME EGE luminescence; series mostly up to 57.1 µM;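 also: luciferin methyl ether substrate demethylated by CYP2D6 with NADPH regeneration; nearly all actives have a fitted effect of over 60% in size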
In short: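 Human CYP2D6 (5 nM) with 30 uM Luciferin-ME EGE (at Km) in 100 mM KPO4, compound preincubated 10 min, then NADPH regeneration system for 60 min at room temperature. Luciferin read by luminescence; normalized to 1.43 uM quinidine.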

[4] = biological target: Cytochrome P450 2C19 (Homo sapiens) (UniProt P33261); assay: qHTS Assay for Inhibitors and Substrates of Cytochrome P450 2C19 (AID 899); settings: recombinant CYP2C19, luciferin-H EGE luminescence; series mostly up to 57.1 µM; also: nearly all actives have a fitted effect of over 60% in size; also: potency is read from the fitted curve at half-maximal effect
In short: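 In 50mM KPO4, the reaction held 5nM enzyme and KM-level (10uM) Luciferin-H EGE; it ran 60 min at 37C after NADPH regeneration and a 10 min compound preincubation. Luminescence values were scaled to 57uM ketoconazole as complete inhibition.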

[5] = biological target: Cytochrome P450 2C9 (Homo sapiens) (UniProt P11712); assay: qHTS Assay for Inhibitors and Substrates of Cytochrome P450 2C9 (AID 883); settings: recombinant CYP2C9, luciferin-H luminescence, 60 min; series mostly up to 57.1 µM; also: nearly all actives have a fitted effect of over 60% in size; also: potency is read from the fitted curve at half-maximal effect
In short: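 CYP2C9 deoxyluciferin hydroxylation, 37C, 60 min with NADPH regeneration; 10nM enzyme, 100uM Luciferin-H (KM). Glo detection reagent stopped reaction; luminescence normalized to sulphaphenazole (57uM) full inhibition.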

[6] = biological target: Mitogen-activated protein kinase 10 (Mus musculus) (UniProt Q61831); assay: JNK3 AlphaScreen Assay (AID 530; active = well fitted curve in either direction with a large enough effect, not every such curve was filed as active;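 also: kinase came from lysate of stimulated human HepG2 cells; signal reports phosphorylation of biotinylated GST-cJun 1-79 at Ser73 with 10 µM ATP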); settings: JNK3 lysate, c-Jun phosphorylation; series mostly up to 57.1 µM
In short: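 JNK3 came from HepG2 lysates pre-activated with IL-1beta and TNF-alpha and phosphorylated biotinylated GST-cJun (1-79) at 10 uM ATP, pH 7.6, room temperature. Compounds were titrated. AlphaScreen signal used anti-phospho-cJun (Ser73) antibody.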

[7] = biological target: Glucocorticoid receptor (Homo sapiens) (UniProt P04150); assay: GR-GFP Redistribution (AID 450;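 active = compounds whose dose series gives a full or clear partial fitted curve of increased nuclear translocation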; also: potency is read from the fitted curve at half-maximal effect); settings: U2OS GR-GFP nuclear translocation, laser cytometry, 2 h; series mostly up to 20.6 µM
[8] = biological target: Tumor susceptibility gene 101 protein (Homo sapiens) (UniProt Q99816); assay: qHTS Assay for Iinhibitors of HIV-1 Budding by Blocking the Interaction of PTAP/TSG101: Hit Validation (AID 651600); settings: PTAP peptide/TSG101 UEV interaction, biochemical assay; series mostly up to 57.5 µM; also: nearly all actives have a fitted effect of over 70% in size
In short: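 Compounds are added to the Tsg101 binding domain (10 uM final) in pH 7.5 HEPES buffer. FITC-PTAP peptide follows at 50 nM final. After 20 min at r.t., polarized FITC emission is measured.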

[9] = biological target: Tyrosyl-DNA phosphodiesterase 1 (Homo sapiens) (UniProt Q9NUW8); assay: Confirmation Assay for Inhibitors of Tyrosyl-DNA Phosphodiesterase (TDP1) (AID 489007); settings: recombinant human TDP1 enzymatic activity, dose-response; also: potency is read from the fitted curve at half-maximal effect; nearly all actives have a fitted effect of over 40% in size
In short: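 Confirmation of primary-screen follow-ups in a qHTS format. Substrate cleavage by Tdp1 (1 nM) of a 3'-phosphotyrosine-FITC, 5'-biotin oligo (15 nM) was monitored as decreased AlphaScreen signal after a 5 min room-temperature reaction.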

Measured: Potency

Sequence of Cytochrome P450 2C19 (Homo sapiens) (P33261 whole entry, looked up): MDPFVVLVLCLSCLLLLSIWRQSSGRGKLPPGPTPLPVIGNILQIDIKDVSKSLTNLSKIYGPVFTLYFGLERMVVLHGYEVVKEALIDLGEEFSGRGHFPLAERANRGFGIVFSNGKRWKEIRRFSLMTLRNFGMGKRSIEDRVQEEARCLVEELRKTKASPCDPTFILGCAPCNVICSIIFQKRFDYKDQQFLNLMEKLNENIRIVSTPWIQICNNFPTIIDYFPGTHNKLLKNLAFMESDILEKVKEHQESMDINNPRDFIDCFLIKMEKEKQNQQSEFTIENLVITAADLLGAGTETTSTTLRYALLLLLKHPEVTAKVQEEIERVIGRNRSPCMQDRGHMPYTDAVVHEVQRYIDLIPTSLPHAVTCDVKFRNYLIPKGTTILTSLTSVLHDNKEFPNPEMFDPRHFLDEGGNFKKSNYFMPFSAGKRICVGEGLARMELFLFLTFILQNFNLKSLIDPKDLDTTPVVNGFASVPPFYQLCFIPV
Sequence of Cytochrome P450 2D6 (Homo sapiens) (P10635 whole entry, looked up): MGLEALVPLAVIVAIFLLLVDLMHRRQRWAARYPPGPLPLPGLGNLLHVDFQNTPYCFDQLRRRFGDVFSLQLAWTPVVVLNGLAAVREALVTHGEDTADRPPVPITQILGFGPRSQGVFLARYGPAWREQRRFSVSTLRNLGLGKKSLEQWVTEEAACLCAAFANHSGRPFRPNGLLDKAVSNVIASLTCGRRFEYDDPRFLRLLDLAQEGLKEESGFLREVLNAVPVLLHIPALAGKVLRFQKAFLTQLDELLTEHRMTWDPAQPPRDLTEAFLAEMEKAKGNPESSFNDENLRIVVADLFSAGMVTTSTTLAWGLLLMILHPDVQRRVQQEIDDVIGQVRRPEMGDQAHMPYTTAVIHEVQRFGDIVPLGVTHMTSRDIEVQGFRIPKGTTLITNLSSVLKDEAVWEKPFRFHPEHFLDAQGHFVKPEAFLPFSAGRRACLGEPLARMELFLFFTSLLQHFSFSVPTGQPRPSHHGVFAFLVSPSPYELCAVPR
Sequence of Cytochrome P450 2C9 (Homo sapiens) (P11712 whole entry, looked up): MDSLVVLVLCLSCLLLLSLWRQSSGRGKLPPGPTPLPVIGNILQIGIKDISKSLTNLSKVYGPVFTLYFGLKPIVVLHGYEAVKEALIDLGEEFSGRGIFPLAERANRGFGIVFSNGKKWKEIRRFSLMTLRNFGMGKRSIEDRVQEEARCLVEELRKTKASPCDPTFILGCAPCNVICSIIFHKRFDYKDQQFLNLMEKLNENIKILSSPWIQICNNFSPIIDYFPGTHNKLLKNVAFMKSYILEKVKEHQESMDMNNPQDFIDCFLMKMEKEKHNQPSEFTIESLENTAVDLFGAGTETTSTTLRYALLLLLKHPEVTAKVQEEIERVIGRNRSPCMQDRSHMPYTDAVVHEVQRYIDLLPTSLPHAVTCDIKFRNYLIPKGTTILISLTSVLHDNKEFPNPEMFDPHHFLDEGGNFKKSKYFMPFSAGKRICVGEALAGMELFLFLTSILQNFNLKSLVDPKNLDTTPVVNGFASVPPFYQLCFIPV
Sequence of Glucocorticoid receptor (Homo sapiens) (P04150 whole entry, looked up, the tested form may be a part): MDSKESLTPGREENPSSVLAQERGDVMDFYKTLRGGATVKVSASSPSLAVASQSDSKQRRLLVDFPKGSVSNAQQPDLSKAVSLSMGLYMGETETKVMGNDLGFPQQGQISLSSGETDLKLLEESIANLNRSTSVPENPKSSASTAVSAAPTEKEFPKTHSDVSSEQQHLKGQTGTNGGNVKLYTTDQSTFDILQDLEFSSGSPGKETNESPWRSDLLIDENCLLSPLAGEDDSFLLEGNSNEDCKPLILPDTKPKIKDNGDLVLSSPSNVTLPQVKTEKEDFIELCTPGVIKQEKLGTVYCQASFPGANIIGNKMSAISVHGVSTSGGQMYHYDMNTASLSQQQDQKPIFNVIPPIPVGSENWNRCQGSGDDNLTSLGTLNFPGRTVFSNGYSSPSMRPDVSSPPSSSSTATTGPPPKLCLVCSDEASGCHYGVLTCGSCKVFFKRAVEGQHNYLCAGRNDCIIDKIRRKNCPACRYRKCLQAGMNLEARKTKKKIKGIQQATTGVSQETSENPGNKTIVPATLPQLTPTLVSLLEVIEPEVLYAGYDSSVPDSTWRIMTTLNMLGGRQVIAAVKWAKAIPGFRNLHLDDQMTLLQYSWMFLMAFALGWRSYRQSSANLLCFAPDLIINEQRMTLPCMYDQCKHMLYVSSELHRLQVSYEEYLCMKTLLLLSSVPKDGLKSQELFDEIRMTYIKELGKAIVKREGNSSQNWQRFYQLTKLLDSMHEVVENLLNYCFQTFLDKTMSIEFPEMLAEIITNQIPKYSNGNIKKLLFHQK
Sequence of 3',5'-cyclic-AMP phosphodiesterase 4B (Homo sapiens) (Q07343 whole entry, looked up): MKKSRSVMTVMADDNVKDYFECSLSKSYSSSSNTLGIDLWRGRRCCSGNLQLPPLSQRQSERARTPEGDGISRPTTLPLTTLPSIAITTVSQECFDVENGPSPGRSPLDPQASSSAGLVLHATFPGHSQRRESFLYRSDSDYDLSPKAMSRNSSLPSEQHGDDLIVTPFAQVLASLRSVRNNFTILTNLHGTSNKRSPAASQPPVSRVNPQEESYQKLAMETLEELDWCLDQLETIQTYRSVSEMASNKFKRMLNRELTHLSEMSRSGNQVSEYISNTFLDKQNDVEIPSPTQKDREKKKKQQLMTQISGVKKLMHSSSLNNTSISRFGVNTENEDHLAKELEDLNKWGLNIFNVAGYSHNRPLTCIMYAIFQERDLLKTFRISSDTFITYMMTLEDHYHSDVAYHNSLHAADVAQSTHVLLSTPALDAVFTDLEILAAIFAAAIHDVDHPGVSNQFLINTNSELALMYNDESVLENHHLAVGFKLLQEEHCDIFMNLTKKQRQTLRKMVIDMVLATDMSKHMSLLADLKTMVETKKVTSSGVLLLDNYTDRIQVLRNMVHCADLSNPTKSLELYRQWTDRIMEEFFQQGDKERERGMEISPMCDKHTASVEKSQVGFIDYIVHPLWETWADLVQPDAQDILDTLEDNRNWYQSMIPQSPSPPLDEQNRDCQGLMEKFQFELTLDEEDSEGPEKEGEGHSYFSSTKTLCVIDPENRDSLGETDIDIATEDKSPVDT
Sequence of Tyrosyl-DNA phosphodiesterase 1 (Homo sapiens) (Q9NUW8 whole entry, looked up): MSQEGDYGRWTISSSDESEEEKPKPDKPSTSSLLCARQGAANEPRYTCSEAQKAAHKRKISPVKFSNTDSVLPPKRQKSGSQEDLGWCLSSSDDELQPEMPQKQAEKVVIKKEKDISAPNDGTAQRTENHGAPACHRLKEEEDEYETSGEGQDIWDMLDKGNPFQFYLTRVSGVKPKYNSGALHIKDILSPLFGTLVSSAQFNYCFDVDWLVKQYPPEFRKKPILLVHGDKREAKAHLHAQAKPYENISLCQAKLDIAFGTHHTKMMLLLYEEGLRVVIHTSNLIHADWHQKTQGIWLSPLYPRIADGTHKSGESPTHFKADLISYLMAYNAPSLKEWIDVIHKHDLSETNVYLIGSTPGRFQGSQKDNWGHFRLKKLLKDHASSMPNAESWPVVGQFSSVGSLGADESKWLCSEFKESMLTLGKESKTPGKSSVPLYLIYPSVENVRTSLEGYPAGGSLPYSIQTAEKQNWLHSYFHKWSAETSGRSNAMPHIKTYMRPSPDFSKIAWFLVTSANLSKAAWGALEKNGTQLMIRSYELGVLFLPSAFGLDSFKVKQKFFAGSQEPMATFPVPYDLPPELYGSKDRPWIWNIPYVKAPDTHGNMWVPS
Sequence of Tumor susceptibility gene 101 protein (Homo sapiens) (Q99816 whole entry, looked up, the tested form may be a part): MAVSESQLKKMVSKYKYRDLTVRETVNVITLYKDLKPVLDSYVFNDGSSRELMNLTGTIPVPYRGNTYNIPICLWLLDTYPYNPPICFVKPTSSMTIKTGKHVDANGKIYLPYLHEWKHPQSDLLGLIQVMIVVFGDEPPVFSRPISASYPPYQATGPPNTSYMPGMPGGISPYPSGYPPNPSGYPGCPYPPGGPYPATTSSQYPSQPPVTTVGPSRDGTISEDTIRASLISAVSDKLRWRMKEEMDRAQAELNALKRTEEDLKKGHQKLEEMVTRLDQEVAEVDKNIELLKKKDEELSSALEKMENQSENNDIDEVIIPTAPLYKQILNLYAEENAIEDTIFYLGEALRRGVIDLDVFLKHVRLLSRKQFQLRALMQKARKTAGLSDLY

CC(C)C[C@@H](CC(=O)N[C@H](CC(=O)N[C@@H]1CCCC[C@H]1C(=O)N[C@H](CC(=O)N[C@@H](CCC(=O)O)CC(=O)O)Cc1ccccc1)C(C)C)NC(=O)[C@@H]1CNCC[C@H]1N
inactive: [1] > 46 µM | [2] | [3] | [4]

CC(C)C[C@@H](CC(=O)N[C@@H](CCCN)CC(=O)N[C@@H]1CCNC[C@H]1C(=O)N[C@H](CC(=O)N[C@@H](CCC(=O)O)CC(=O)O)Cc1ccccc1)NC(=O)[C@@H]1CCCC[C@H]1N
inactive: [1] > 46 µM | [2] | [5]

NCCC[C@@H](CC(=O)N[C@@H]1CCCC[C@H]1C(=O)N[C@H](CC(=O)N[C@@H](CCC(=O)O)CC(=O)O)Cc1ccccc1)NC(=O)C[C@H](Cc1ccccc1)NC(=O)[C@@H]1CCCC[C@H]1N
inactive: [1] > 46 µM | [2] | [3] | [4]

CC(C)C[C@@H](CC(=O)N[C@@H](CCC(=O)O)CC(=O)O)NC(=O)[C@@H]1CNCC[C@H]1NC(=O)C[C@H](CCCN)NC(=O)C[C@H](Cc1c[nH]c2ccccc12)NC(=O)[C@@H]1CCCC[C@H]1N
inactive: [1] > 46 µM | [6] | [2] | [3] | [4]

CC(C)C[C@@H](CC(=O)N[C@@H](CCC(=O)O)CC(=O)O)NC(=O)[C@@H]1CCCC[C@H]1NC(=O)C[C@H](CCCN)NC(=O)C[C@H](CO)NC(=O)[C@@H]1CCCC[C@H]1N
inactive: [1] > 46 µM | [2] | [5] | [3] | [4]

CC(C)[C@@H](CC(=O)N[C@@H]1CCCC[C@H]1C(=O)N[C@H](CC(=O)N[C@@H](CCC(=O)O)CC(=O)O)Cc1ccccc1)NC(=O)C[C@H](Cc1ccccc1)NC(=O)[C@@H]1CNCC[C@H]1N
inactive: [1] > 46 µM | [2] | [3] | [4]

COc1cc(/C=C\C(=O)N2CCCCC2=O)cc(OC)c1OC
inactive: [1] > 46 µM | [5] | [3] | [4]

NCCC[C@@H](CC(=O)N[C@@H]1CCNC[C@H]1C(=O)N[C@H](CC(=O)N[C@@H](CCC(=O)O)CC(=O)O)Cc1c[nH]c2ccccc12)NC(=O)C[C@H](Cc1ccccc1)NC(=O)[C@@H]1CCCC[C@H]1N
inactive: [1] > 46 µM | [2] | [5] | [3] | [4]

C=C[C@@](C)(O)CC[C@H]1[C@]2(C)CCCC(C)(C)[C@H]2CC[C@]1(C)O
inactive: [7] > 46 µM | [1] > 46 µM | [3]

NCCC[C@@H](CC(=O)N[C@@H]1CCCC[C@H]1C(=O)N[C@H](CC(=O)N[C@@H](CCC(=O)O)CC(=O)O)Cc1ccccc1)NC(=O)C[C@H](Cc1ccccc1)NC(=O)[C@@H]1CNCC[C@H]1N
inactive: [1] > 46 µM | [2] | [5] | [3] | [4]

CC(=O)c1c(O)c(C)c(O)c2c1OC1=CC(=O)[C@H](C(C)=O)C(=O)[C@]12C
inactive: [7] > 46 µM | [1] > 46 µM | [2] | [3] | [4]

NCCC[C@@H](CC(=O)N[C@@H]1CCNC[C@H]1C(=O)N[C@H](CC(=O)N[C@@H](CCC(=O)O)CC(=O)O)Cc1c[nH]c2ccccc12)NC(=O)C[C@H](CO)NC(=O)[C@@H]1CCCC[C@H]1N
inactive: [1] > 46 µM | [6] | [2] | [3] | [4]

Cc1ccc(C(=O)[C@@H]2[C@@H]3[C@@H](C(=O)[C@@H]4OC[C@H]3O4)[C@@H]3C=Cc4ccccc4N23)cc1
active: [5] 10 µM | [4] 15.8 µM
inactive: [7] > 46 µM | [1] > 46 µM | [2]

CC(C)[C@@H](CC(=O)N[C@@H]1CCCC[C@H]1C(=O)N[C@H](CC(=O)N[C@@H](CCC(=O)O)CC(=O)O)Cc1ccccc1)NC(=O)C[C@H](CO)NC(=O)[C@@H]1CCCC[C@H]1N
inactive: [1] > 46 µM | [6] | [2] | [3]

COc1ccc(-c2coc3ccc(O[C@@H]4O[C@@H](COC(C)=O)[C@@H](OC(C)=O)[C@@H](OC(C)=O)[C@H]4OC(C)=O)c(OC(C)=O)c3c2=O)cc1
inactive: [7] > 46 µM | [1] > 46 µM | [5] | [3]

NCCC[C@@H](CC(=O)N[C@@H]1CCNC[C@H]1C(=O)N[C@H](CC(=O)N[C@@H](CCC(=O)O)CC(=O)O)Cc1ccccc1)NC(=O)C[C@H](Cc1ccccc1)NC(=O)[C@@H]1CCCC[C@H]1N
inactive: [1] > 46 µM | [6] | [2] | [5] | [3] | [4]

NCCC[C@@H](CC(=O)N[C@@H]1CCCC[C@H]1C(=O)N[C@H](CC(=O)N[C@@H](CCC(=O)O)CC(=O)O)Cc1ccccc1)NC(=O)C[C@H](CO)NC(=O)[C@@H]1CCCC[C@H]1N
inactive: [1] > 46 µM | [2] | [3] | [4]

CN[C@@H]1[C@H](O)[C@H](NC)[C@@H]2O[C@]3(O)C(=O)C[C@@H](C)O[C@H]3O[C@@H]2[C@H]1O
inactive: [7] > 46 µM | [2]

CC(C)C[C@@H](CC(=O)N[C@@H](CCCN)CC(=O)N[C@@H]1CCCC[C@H]1C(=O)N[C@H](CC(=O)N[C@@H](CCC(=O)O)CC(=O)O)CC(C)C)NC(=O)[C@@H]1CNCC[C@H]1N
inactive: [1] > 46 µM | [6] | [2] | [3]

CC(C)C[C@@H](CC(=O)N[C@@H](CCC(=O)O)CC(=O)O)NC(=O)[C@@H]1CNCC[C@H]1NC(=O)C[C@H](CCCN)NC(=O)C[C@H](Cc1c[nH]c2ccccc12)NC(=O)[C@@H]1CNCC[C@H]1N
inactive: [1] > 46 µM | [6] | [2] | [5] | [3] | [4]

CC(C)C[C@@H](CC(=O)N[C@@H](CCC(=O)O)CC(=O)O)NC(=O)[C@@H]1CCCC[C@H]1NC(=O)C[C@H](CCCN)NC(=O)C[C@H](Cc1c[nH]c2ccccc12)NC(=O)[C@@H]1CCCC[C@H]1N
inactive: [1] > 46 µM | [6] | [2] | [3] | [4]

CC(C)[C@@H](CC(=O)N[C@@H]1CCCC[C@H]1C(=O)N[C@H](CC(=O)N[C@@H](CCC(=O)O)CC(=O)O)Cc1c[nH]c2ccccc12)NC(=O)C[C@H](Cc1c[nH]c2ccccc12)NC(=O)[C@@H]1CNCC[C@H]1N
inactive: [1] > 46 µM | [2] | [5] | [3] | [4]

NCCC[C@@H](CC(=O)N[C@@H]1CCCC[C@H]1C(=O)N[C@H](CC(=O)N[C@@H](CCC(=O)O)CC(=O)O)Cc1ccccc1)NC(=O)C[C@H](Cc1c[nH]c2ccccc12)NC(=O)[C@@H]1CNCC[C@H]1N
inactive: [1] > 46 µM | [5] | [3] | [4]
active: [2] 1.58 µM

C=C/C(=C\C)C[C@@H](CC(=O)N[C@@H](CCC(=O)O)CC(=O)O)NC(=O)[C@@H]1CNCC[C@H]1NC(=O)C[C@@H](NC(=O)C[C@H](Cc1ccccc1)NC(=O)[C@@H]1CCCC[C@H]1N)C(C)C
inactive: [1] > 46 µM | [6] | [2] | [3]

CC(C)C[C@@H](CC(=O)N[C@@H](CCCN)CC(=O)N[C@@H]1CCNC[C@H]1C(=O)N[C@H](CC(=O)N[C@@H](CCC(=O)O)CC(=O)O)Cc1ccccc1)NC(=O)[C@@H]1CNCC[C@H]1N
inactive: [1] > 46 µM | [6] | [2] | [5] | [3]

NCCC[C@@H](CC(=O)N[C@@H]1CCNC[C@H]1C(=O)N[C@H](CC(=O)N[C@@H](CCC(=O)O)CC(=O)O)Cc1ccccc1)NC(=O)C[C@H](Cc1c[nH]c2ccccc12)NC(=O)[C@@H]1CCCC[C@H]1N
inactive: [1] > 46 µM | [6] | [2] | [5] | [3] | [4]

CCN(CC)C(=O)c1sc2nc(-c3cccs3)cc(-c3cccs3)c2c1N
inactive: [7] > 20.6 µM | [8]

Cc1nnc(NC(=O)CCSCCC(=O)Nc2nnc(C)s2)s1
active: [9] 15.8 µM

COc1ccccc1C1CN(c2ccccc2)N=C1c1cccs1 (stereo not given)
active: [9] 25.1 µM

Cc1ccc(NC(=O)CN2C(=O)S/C(=C\c3ccc(-c4cccc(C(=O)O)c4C)o3)C2=O)cc1
active: [9] 11.2 µM

O=C(COc1ccc2oc(-c3ccccc3)cc(=O)c2c1)NCc1ccco1
active: [9] 44.7 µM

Cc1ccc(C(=O)O)cc1-c1ccc(/C=C2\SC(=O)N(CC(=O)Nc3ccccc3)C2=O)o1
active: [9] 6.31 µM

O=C(CSc1nccc(=O)[nH]1)NCc1ccco1
active: [9] 31.6 µM

Nc1cc([N+](=O)[O-])ccc1N1C(=O)CCCC1=O
active: [9] 15.8 µM

COC(=O)c1cc(NC(=O)c2ccc3c(c2)NC(=O)c2ccccc2S3)cc(C(=O)OC)c1
active: [9] 25.1 µM

CCn1c(SCc2nc3sc(C(=O)O)c(C)c3c(=O)[nH]2)nc2ccccc21
active: [9] 3.16 µM

O=C(Nc1cc2c(oc1=O)CCCC2=O)c1ccc(Cl)cc1
active: [9] 31.6 µM

Nc1nonc1-c1nc2ccccc2n1CC(=O)N/N=C/c1ccc(-c2cccc(C(=O)O)c2)o1
active: [9] 14.1 µM
